Our source for the growth inhibition values is PubChem BioAssay (NCI).

This is part of a sample that, as a whole, favours compounds with a hit. Of some 79,000 tested, about 15% had one in any assay. Unmarked numbers belong to inactive results. Active and inactive are the calls of the source. No stated cut-off is given here; in the data, active means growth inhibition above about 70%; inactive means the rest.

The test can be described thus: NCI Yeast Anticancer Drug Screen. Data for the sgs1 strain (AID 173).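 Further: 0% = growth of vehicle-only control cultures.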 To be noted: S. cerevisiae sgs1 mutant, stronger effect = higher value. The method, then:
Growth inhibition of yeast strains with defined genetic alterations is measured as a screen for potential anti-cancer activity. Selected strains with alterations in DNA damage repair or cell cycle control were exposed to compounds and growth inhibition was measured relative to vehicle treated controls. The strain used in this assay is sgs1

With `Cc1cc2c(cc1C)[n+]([O-])c(-c1nc3ccccc3s1)c(N)[n+]2[O-]`, the growth inhibition is 10% (at 1.2 µM); 21% (at 3.7 µM); 24% (at 11.0 µM); 39% (at 33.0 µM); 79% (active) (at 100.0 µM).
As for `Cc1nc2c(Br)cc(Br)cc2c(=O)n1-c1ccccc1NC1OCC(O)C(O)C1O` (stereo not given), the growth inhibition by setting is: (at 1.2 µM) 2%; (at 3.7 µM) 5%; (at 11.0 µM) 13%; (at 33.0 µM) 41%; (at 100.0 µM) 88% (active).
In the case of `CC[n+]1oc(C(=O)c2ccc(Cl)cc2)c(-c2ccccc2)c1-c1ccccc1.[Cl][Fe]([Cl])([Cl])[Cl]`, the growth inhibition (at 1.2 µM) was 0%; the growth inhibition (at 3.7 µM) was -1%; the growth inhibition (at 11.0 µM) was 18%; the growth inhibition (at 33.0 µM) is 59%; the growth inhibition (at 100.0 µM) was 87% (active).
For the compound `O=[N+]([O-])c1ccc(N/N=C/Cc2ccccc2)c([N+](=O)[O-])c1`, the growth inhibition is, setting by setting: (at 1.2 µM) -4%; (at 3.7 µM) -1%; (at 11.0 µM) 2%; (at 33.0 µM) 9%; (at 100.0 µM) 22%.
`CN(C)c1ccc2c(SCC(=O)OCC(=O)[C@@]3(O)CC[C@H]4[C@@H]5CCC6=CC(=O)C=C[C@]6(C)[C@H]5C(=O)C[C@@]43C)c3ccc(N(C)C)cc3nc2c1`: the growth inhibition is 2% (at 1.2 µM); -18% (at 3.7 µM); 71% (active) (at 11.0 µM); 91% (active) (at 33.0 µM); 90% (active) (at 100.0 µM).
On to `Cc1nc2ccc(N=NN(C)C)cc2[nH]1`, for which the growth inhibition is 27% (at 1.2 µM); 39% (at 3.7 µM); 40% (at 11.0 µM); 49% (at 33.0 µM); 99% (active) (at 100.0 µM).
For `COC(C(O)CO)C(O)C(O)C(=O)NNc1ccccc1` (stereo not given) the same measures were -11%, 34%, 47%, 68% and 97% (active).
For the compound `N#CC1=C(N)N(/N=C/c2ccccc2)C(c2ccccc2)C1(C#N)C#N` (stereo not given), the growth inhibition by setting is: (at 1.2 µM) 15%; (at 3.7 µM) 41%; (at 11.0 µM) 80% (active); (at 33.0 µM) 93% (active); (at 100.0 µM) 95% (active).
